What all share (experiment): DAPPL (digital affinity profiling via proximity ligation, sequencing); 10 mM Tris-HCl pH 7.5, 50 mM NaCl, 1 mM DTT, 4% glycerol, room temperature, 30 min; GST-TFs on glutathione beads, 16-mer random dsDNA library, 0.1% formaldehyde crosslink after washing; high values mean tight binding
The target of one assay is T1, FLI1 (Homo sapiens, UniProt Q01543 1-452).
T1 sequence: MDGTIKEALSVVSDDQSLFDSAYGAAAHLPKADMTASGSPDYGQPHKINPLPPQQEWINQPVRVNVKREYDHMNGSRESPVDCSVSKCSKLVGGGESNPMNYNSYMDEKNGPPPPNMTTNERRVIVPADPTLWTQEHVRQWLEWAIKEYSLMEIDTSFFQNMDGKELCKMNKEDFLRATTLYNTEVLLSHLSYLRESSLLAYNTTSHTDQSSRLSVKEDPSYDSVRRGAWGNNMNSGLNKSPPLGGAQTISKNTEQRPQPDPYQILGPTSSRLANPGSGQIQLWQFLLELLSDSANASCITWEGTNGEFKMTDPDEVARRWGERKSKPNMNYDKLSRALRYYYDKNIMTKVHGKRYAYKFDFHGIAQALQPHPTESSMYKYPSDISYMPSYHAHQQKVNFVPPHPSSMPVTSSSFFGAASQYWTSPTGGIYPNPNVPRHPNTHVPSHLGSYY
The following applies: protein: recombinant; tags: N-terminal GST; dsDNA, one strand shown. The method, boiled down:
(§1)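 Sequencing on an Illumina NextSeq500 followed washing, crosslinking with 0.1% formaldehyde, proximity ligation (BsaI/T4 ligase, 1 h, 37 °C) and PCR amplification of pools that had been incubated for 30 min at room temperature with 200 nmole of a random double-stranded 16-mer DNA library in Tris/NaCl/DTT/glycerol buffer. Each pool held DNA-barcoded human transcription factors, expressed in yeast as GST fusions and captured on glutathione beads, plus a tag-only sample. Binding signal is a hexamer's read frequency for a factor divided by its frequency in the tag-only sample.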

For the next assay, the target named is T2, ELK1 (Homo sapiens, UniProt P19419 1-428).
T2 sequence: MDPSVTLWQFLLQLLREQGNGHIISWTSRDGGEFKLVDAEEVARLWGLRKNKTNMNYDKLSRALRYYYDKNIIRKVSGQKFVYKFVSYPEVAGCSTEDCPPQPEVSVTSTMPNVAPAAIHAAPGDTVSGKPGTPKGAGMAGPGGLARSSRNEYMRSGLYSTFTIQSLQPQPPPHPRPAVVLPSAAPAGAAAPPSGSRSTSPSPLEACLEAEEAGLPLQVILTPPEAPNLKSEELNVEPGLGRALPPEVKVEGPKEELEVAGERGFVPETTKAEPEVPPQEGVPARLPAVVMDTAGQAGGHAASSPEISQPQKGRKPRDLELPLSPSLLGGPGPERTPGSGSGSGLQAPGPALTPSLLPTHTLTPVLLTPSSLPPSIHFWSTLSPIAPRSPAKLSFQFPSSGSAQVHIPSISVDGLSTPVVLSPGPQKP
The following applies: protein: recombinant; tags: N-terminal GST; dsDNA, one strand shown. The procedure, abridged: as §1

The next assay deals with T3, GABPA (Homo sapiens, UniProt Q06546 1-454).
T3 sequence: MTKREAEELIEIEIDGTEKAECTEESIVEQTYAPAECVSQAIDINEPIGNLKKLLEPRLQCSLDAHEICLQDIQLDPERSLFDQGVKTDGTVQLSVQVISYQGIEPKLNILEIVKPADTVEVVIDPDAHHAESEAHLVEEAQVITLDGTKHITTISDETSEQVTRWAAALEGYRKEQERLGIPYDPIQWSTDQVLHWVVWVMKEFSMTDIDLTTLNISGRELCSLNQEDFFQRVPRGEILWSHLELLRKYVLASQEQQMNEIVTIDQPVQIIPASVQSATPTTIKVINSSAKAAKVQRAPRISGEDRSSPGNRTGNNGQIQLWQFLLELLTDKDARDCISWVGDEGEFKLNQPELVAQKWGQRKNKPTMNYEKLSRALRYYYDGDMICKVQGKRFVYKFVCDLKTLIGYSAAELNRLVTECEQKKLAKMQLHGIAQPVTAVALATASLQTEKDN
The following applies: protein: recombinant; tags: N-terminal GST; dsDNA, one strand shown. The procedure, abridged:
as §1

A further assay concerns the target T4, ERG (Homo sapiens, UniProt P11308 1-479).
T4 sequence: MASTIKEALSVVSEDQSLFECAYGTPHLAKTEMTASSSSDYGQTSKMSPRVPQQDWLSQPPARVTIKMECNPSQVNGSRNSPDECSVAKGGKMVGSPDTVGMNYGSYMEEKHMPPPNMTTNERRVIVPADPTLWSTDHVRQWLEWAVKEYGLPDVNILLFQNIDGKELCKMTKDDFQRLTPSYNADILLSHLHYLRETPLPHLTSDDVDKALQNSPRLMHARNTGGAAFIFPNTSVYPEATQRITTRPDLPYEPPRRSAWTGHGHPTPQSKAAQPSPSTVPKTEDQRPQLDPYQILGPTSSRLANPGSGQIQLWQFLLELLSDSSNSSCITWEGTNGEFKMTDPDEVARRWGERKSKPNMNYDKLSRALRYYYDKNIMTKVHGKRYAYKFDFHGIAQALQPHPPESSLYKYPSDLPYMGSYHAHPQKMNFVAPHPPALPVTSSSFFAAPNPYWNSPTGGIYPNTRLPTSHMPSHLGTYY
The following applies: protein: recombinant; tags: N-terminal GST; dsDNA, one strand shown. The procedure, abridged:
as §1

The target of another assay is ELF1 (Homo sapiens, UniProt P32519 1-619). The note with it: protein: recombinant; tags: N-terminal GST; dsDNA, one strand shown. The method, boiled down:
as §1

Another assay concerns the target T5, EHF (Homo sapiens, UniProt Q9NZC4 1-300).
T5 sequence: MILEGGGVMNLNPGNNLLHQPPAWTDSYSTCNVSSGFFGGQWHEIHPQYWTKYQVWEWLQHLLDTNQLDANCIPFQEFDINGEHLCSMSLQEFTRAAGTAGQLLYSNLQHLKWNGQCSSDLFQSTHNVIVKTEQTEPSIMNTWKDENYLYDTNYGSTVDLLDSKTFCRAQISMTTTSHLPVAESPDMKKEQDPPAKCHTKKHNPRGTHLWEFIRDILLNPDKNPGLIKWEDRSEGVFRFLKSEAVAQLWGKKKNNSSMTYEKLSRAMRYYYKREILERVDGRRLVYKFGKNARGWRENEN
The note with it: protein: recombinant; tags: N-terminal GST; dsDNA, one strand shown. The procedure, abridged: as §1

In the next assay the target is SPI1 (Homo sapiens, UniProt P17947 1-270). The note with it: protein: recombinant; tags: N-terminal GST; dsDNA, one strand shown. The method, boiled down: as §1
The target in a further assay is SPIB (Homo sapiens, UniProt Q01892 1-262). The note with it: protein: recombinant; tags: N-terminal GST; dsDNA, one strand shown. The procedure, abridged:
as §1

The target of another assay is T6, ELK3 (Homo sapiens, UniProt P41970 1-407).
T6 sequence: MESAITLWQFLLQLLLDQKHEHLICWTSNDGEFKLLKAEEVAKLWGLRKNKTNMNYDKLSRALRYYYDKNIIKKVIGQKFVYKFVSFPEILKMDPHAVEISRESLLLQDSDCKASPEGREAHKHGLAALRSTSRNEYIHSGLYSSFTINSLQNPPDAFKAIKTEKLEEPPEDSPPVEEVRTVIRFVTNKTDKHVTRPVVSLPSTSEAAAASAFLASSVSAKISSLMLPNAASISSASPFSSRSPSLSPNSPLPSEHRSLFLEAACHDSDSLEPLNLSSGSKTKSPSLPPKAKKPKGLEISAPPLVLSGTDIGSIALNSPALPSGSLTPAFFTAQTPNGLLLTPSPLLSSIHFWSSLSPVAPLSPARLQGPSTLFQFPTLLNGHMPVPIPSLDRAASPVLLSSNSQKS
The following applies: protein: recombinant; tags: N-terminal GST; dsDNA, one strand shown. The method, boiled down:
as §1

The target of a further assay is ETV5 (Homo sapiens, UniProt P41161 1-510). The note with it: protein: recombinant; tags: N-terminal GST; dsDNA, one strand shown. The procedure, abridged: as §1
Chain of ETV5 (P41161 whole entry): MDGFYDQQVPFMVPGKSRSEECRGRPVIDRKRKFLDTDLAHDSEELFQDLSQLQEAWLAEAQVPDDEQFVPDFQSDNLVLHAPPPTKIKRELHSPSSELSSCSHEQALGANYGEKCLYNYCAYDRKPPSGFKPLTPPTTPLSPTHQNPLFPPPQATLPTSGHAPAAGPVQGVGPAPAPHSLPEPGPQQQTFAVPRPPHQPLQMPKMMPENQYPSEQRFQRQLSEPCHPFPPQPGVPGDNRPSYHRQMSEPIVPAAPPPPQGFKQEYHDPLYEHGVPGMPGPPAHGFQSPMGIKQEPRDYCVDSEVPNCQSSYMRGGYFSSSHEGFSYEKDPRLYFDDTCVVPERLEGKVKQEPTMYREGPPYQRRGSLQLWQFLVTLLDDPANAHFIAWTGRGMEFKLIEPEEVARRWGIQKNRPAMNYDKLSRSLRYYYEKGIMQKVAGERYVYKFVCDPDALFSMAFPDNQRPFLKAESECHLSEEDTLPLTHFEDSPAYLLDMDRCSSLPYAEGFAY
The target of another assay is HSF1 (Homo sapiens, UniProt Q00613 1-529). The following applies: protein: recombinant; tags: N-terminal GST; chain copies: 3; dsDNA, one strand shown. The method, boiled down: as §1
Chain of HSF1 (Q00613 whole entry): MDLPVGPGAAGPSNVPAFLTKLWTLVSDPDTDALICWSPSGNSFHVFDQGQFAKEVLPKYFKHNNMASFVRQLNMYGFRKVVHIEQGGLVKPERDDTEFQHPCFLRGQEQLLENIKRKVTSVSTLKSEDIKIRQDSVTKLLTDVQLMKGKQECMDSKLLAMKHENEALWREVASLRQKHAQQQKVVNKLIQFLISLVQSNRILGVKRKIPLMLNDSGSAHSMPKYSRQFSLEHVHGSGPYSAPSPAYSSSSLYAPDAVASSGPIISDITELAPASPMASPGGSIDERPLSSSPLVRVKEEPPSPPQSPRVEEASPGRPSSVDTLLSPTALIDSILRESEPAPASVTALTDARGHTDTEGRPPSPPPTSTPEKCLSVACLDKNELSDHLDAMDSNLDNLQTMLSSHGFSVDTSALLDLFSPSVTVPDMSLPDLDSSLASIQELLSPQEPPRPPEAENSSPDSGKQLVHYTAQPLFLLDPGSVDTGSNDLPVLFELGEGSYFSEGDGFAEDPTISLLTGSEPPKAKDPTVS
The next assay has as its target T7, SPIC (Homo sapiens, UniProt Q8N5J4 1-248).
T7 sequence: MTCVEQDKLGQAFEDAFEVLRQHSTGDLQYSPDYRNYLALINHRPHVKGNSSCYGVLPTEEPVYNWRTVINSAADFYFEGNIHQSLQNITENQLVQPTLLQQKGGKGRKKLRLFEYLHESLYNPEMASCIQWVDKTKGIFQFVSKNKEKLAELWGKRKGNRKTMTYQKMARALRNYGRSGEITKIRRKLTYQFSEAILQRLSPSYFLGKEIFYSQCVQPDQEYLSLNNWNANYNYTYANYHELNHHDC
The note with it: protein: recombinant; tags: N-terminal GST; dsDNA, one strand shown. The method, boiled down:
as §1

The target of the next assay is ELF4 (Homo sapiens, UniProt Q99607 1-663). The following applies: protein: recombinant; tags: N-terminal GST; dsDNA, one strand shown. The method, boiled down:
as §1

The target of the next assay is T8, ELK4 (Homo sapiens, UniProt P28324-2 1-405).
T8 sequence: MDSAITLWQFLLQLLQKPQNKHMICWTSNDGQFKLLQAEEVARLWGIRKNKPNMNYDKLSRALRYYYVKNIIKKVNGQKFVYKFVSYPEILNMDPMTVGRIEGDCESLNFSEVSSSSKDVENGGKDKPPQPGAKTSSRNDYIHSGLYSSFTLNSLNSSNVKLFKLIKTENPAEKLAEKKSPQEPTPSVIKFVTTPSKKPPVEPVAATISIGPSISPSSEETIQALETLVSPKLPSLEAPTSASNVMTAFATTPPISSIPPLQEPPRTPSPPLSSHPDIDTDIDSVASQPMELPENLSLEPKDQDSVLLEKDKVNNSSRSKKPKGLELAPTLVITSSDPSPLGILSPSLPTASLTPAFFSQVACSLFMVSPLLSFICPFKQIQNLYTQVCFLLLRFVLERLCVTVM
The following applies: protein: recombinant; tags: N-terminal GST; dsDNA, one strand shown. The method, boiled down:
as §1

Another assay addresses T9, ETV2 (Homo sapiens, UniProt O00321 1-342).
T9 sequence: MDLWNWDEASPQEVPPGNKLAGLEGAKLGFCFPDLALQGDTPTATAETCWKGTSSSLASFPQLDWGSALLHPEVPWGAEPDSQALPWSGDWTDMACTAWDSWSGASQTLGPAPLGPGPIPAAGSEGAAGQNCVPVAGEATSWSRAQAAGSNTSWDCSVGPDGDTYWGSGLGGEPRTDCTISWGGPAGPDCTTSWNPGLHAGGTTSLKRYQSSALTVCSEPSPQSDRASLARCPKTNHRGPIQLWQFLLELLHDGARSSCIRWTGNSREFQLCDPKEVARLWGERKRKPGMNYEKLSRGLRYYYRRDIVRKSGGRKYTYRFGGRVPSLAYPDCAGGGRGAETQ
The following applies: protein: recombinant; tags: N-terminal GST; dsDNA, one strand shown. The method, boiled down:
as §1

For another assay, the target named is T10, ELF3 (Homo sapiens, UniProt P78545 1-371).
T10 sequence: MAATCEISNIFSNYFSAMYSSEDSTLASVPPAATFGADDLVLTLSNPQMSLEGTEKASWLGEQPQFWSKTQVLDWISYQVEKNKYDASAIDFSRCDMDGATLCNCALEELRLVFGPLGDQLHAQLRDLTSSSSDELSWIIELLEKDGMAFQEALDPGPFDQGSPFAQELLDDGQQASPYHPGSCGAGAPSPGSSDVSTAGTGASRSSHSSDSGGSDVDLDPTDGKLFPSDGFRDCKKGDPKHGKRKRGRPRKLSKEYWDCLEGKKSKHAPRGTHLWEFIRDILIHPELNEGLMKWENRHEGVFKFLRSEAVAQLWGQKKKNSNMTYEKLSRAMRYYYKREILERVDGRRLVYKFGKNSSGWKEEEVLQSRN
The following applies: protein: recombinant; tags: N-terminal GST; dsDNA, one strand shown. The method, boiled down: as §1

In the next assay the target is ETV1 (Homo sapiens, UniProt P50549 1-477). The following applies: protein: recombinant; tags: N-terminal GST; dsDNA, one strand shown. The method, boiled down: as §1
Chain of ETV1 (P50549 whole entry): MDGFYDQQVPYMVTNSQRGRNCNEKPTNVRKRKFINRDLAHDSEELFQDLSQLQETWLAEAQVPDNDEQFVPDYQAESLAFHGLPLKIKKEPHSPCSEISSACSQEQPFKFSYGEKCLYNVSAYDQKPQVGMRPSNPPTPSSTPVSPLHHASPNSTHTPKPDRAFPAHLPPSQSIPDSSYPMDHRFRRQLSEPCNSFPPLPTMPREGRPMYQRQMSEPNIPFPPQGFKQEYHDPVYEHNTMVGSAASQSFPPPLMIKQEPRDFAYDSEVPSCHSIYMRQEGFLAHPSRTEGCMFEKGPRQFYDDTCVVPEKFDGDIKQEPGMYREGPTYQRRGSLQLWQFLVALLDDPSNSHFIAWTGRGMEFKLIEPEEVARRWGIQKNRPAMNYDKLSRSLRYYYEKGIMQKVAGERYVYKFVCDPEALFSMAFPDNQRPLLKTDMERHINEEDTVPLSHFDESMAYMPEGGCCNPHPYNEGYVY

Chain of ELF4 (Q99607 whole entry): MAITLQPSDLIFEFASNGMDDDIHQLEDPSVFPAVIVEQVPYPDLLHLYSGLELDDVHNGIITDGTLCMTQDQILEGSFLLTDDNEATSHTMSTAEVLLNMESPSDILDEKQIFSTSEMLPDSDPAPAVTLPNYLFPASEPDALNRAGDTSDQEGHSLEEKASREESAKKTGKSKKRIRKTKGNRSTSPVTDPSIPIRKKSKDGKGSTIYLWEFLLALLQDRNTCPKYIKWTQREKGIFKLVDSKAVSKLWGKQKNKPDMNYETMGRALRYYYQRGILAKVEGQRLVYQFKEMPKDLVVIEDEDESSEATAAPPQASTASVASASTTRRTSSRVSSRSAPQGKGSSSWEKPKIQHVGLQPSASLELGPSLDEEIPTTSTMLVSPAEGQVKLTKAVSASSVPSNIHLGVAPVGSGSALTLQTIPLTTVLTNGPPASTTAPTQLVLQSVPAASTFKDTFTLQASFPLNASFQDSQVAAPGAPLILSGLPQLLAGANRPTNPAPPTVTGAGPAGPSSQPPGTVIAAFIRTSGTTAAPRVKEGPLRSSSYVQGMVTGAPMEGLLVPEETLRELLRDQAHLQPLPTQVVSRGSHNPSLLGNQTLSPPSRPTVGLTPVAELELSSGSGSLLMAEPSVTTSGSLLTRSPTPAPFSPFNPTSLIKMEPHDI
Chain of ELF1 (P32519 whole entry): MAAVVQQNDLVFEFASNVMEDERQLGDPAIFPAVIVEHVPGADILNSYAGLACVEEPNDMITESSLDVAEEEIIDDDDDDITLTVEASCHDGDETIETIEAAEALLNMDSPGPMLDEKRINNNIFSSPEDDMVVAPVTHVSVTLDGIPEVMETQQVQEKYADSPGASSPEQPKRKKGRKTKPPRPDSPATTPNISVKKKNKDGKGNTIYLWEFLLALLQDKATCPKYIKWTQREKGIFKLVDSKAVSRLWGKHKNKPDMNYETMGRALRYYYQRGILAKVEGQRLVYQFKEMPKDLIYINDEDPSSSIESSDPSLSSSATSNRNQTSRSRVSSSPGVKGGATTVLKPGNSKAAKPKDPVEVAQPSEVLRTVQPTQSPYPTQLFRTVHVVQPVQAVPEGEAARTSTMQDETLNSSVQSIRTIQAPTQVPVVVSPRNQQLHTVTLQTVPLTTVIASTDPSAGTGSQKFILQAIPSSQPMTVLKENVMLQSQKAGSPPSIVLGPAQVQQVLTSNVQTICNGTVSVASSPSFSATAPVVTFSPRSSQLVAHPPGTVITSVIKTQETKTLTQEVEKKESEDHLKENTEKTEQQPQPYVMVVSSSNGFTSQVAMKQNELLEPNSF
Chain of SPIB (Q01892 whole entry): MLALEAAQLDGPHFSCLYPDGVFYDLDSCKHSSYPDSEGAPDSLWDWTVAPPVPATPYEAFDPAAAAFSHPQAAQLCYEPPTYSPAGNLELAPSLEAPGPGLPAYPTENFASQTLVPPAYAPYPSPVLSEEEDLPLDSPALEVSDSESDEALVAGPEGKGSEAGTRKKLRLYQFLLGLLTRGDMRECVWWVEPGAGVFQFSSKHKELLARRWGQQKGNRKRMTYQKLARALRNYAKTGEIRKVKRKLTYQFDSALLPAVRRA

Consider TGCGTT, for which the binding signal with FLI1 is 1.04 fold enrichment (6-mer frequency, TF over GST control); with ELK1, 1.09 fold enrichment (6-mer frequency, TF over GST control); in the assay with GABPA it was 1.17 fold enrichment (6-mer frequency, TF over GST control); with ERG it was 1.12 fold enrichment (6-mer frequency, TF over GST control); with ELF1, 1.12 fold enrichment (6-mer frequency, TF over GST control); with EHF, 1.08 fold enrichment (6-mer frequency, TF over GST control). Moreover, the binding signal with SPI1 was 1.1 fold enrichment (6-mer frequency, TF over GST control); in the assay with SPIB, 1.11 fold enrichment (6-mer frequency, TF over GST control); with ELK3, 1.13 fold enrichment (6-mer frequency, TF over GST control); with ETV5, 1.07 fold enrichment (6-mer frequency, TF over GST control); with HSF1 it was 1 fold enrichment (6-mer frequency, TF over GST control); in the assay with SPIC, 1.13 fold enrichment (6-mer frequency, TF over GST control). Moreover, the binding signal with ELF4 is 1.05 fold enrichment (6-mer frequency, TF over GST control); with ELK4, 1.19 fold enrichment (6-mer frequency, TF over GST control); with ETV2, 1.16 fold enrichment (6-mer frequency, TF over GST control); with ELF3, 1.25 fold enrichment (6-mer frequency, TF over GST control); in the assay with ETV1, 1.02 fold enrichment (6-mer frequency, TF over GST control).

The values are drawn from PMC7862700, “An all-to-all approach to the identification of sequence-specific readers for epigenetic DNA modifications on cytosine”.
